Drawing on PubChem BioAssay, this text covers growth inhibition, inhibition and outcome for 20 molecules.

One may read the inhibition as the change of the read-out against control, counted positive when it falls.

SMILES strings stand for the structures. A number with no mark means an inactive call. For some of these results: Results with a measured potency or affinity are listed apart. The source made the active and inactive calls. Unless noted, how the calls were made is not given here.

Test [1] can be described thus: antimalarial activity against Dd2 strain (AID 2302;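 active means growth inhibition above 50% at the single 2 µM test dose, taken to imply half-maximal potency below 2 µM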;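 further: 0% = DMSO untreated growth and 100% = chloroquine plus artemisinin killed control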). To be noted: P. falciparum Dd2 in RBCs, LDH growth readout, 72 h; at 2 µM; stronger effect = higher value.
The nature of test [2]: human hepatoma cell viability loss – ATP luminescence, cytotoxicity control for P. falciparum antimalarial project, primary screen (AID 2303;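 active means inhibition above 50%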;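 further: 0% = DMSO wells and 100% = digitonin-killed cells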). Particulars: HepG2 viability, 24-48 h, at 10 µM, stronger effect = higher value.
Test [3] has as its target L-lactate dehydrogenase (Plasmodium falciparum (isolate CDC / Honduras)) (UniProt Q27743). Briefly: PfLDH activity inhibition – cell lysate, 3D7 strain, counter-screen for P. falciparum growth inhibition project (AID 2304).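 Further: 0% = vehicle and 100% = reference inhibitor.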 To be noted: P. falciparum 3D7 crude extract, LDH APAD/NBT absorbance; at 2 µM; stronger effect = higher value. On the technique in general: Counterscreens check selectivity or assay interference.

Test [4] in a line: inhibition of 3D7 malaria parasite growth – strain 3D7 (AID 2306).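 Further: 0% = DMSO wells and 100% = chloroquine plus artemisinin control wells.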 To be noted: P. falciparum 3D7 erythrocytic growth, LDH absorbance, 72 h; at 2 µM; stronger effect = higher value.
Test [5] has as its target Calcium-dependent protein kinase 1 (Plasmodium falciparum (isolate 3D7)) (UniProt P62344). The test can be described thus: PfCDPK1 kinase inhibitors, biochemical, TCAMS library (AID 1159585; cut-off not given, nearly all actives have IC50 up to about 0.98 µM;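 further: inhibitors leave more ATP so luminescence rises with inhibition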). To be noted: recombinant PfCDPK1, Kinase-Glo ATP depletion luminescence. A general note: Kinase-Glo reads ATP consumption through a luciferase reaction.
Test [6] concerns the target Plasmodium falciparum protein kinase 6 (PK6, PF3D7_1337100) (UniProt Q8IDW1). The test can be described thus: PfPK6 kinase inhibitors, biochemical, TCAMS library (AID 1159586). Particulars: recombinant PfPK6, Kinase-Glo ATP depletion luminescence.
Test [7] addresses Protein kinase 7 (PK7), Plasmodium falciparum 3D7 (PF3D7_0213400) (UniProt Q7YTF7). Briefly: inhibition of Plasmodium PK7 catalytic activity – biochemical, TCAMS antimalarial set, Kinase-Glo luminescence (AID 1159587). To be noted: recombinant PfPK7, Kinase-Glo ATP depletion luminescence.
The target in test [8] is Calcium-dependent protein kinase 4 (Plasmodium falciparum (isolate 3D7)) (UniProt Q8IBS5). Briefly: PfCDPK4 kinase inhibitors, biochemical, TCAMS library (AID 1159588; cut-off not given, nearly all actives have IC50 up to about 0.91 µM). To be noted: recombinant PfCDPK4, Kinase-Glo ATP depletion luminescence.
Calcium-dependent protein kinase 4 (Plasmodium falciparum (isolate 3D7)), sequence (Q8IBS5 whole entry, looked up): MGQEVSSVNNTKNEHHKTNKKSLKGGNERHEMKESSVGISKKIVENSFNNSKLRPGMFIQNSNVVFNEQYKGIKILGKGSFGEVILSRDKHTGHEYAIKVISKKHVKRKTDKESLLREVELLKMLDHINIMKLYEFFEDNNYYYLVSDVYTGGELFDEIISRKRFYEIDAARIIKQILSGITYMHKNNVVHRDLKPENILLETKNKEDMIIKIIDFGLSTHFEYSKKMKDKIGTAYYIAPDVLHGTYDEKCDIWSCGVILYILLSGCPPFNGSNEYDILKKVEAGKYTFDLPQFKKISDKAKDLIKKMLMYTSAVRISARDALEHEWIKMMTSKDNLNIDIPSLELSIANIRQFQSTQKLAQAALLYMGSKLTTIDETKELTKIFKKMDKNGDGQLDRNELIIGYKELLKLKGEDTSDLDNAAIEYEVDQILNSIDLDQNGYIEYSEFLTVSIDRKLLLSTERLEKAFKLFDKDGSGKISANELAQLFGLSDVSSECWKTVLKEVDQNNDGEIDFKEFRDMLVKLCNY

Protein kinase 7 (PK7), Plasmodium falciparum 3D7 (PF3D7_0213400), sequence (Q7YTF7 1-343): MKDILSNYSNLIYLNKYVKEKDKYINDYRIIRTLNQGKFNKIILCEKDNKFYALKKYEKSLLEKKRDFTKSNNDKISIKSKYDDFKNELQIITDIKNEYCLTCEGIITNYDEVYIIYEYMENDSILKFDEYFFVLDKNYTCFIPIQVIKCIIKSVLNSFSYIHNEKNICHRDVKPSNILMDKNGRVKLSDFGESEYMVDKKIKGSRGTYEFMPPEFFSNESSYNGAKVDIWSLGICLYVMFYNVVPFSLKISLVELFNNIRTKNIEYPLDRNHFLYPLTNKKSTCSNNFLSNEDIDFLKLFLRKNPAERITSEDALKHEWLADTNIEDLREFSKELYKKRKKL
Plasmodium falciparum protein kinase 6 (PK6, PF3D7_1337100), sequence (Q8IDW1 1-305): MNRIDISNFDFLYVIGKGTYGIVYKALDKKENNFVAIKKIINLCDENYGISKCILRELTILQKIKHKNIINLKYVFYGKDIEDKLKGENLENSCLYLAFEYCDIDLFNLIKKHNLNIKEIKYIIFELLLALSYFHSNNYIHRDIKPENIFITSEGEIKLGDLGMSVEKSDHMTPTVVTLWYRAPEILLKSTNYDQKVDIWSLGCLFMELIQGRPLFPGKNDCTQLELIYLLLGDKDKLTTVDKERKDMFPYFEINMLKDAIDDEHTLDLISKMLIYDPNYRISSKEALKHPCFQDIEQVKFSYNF
L-lactate dehydrogenase (Plasmodium falciparum (isolate CDC / Honduras)), sequence (Q27743 whole entry, looked up): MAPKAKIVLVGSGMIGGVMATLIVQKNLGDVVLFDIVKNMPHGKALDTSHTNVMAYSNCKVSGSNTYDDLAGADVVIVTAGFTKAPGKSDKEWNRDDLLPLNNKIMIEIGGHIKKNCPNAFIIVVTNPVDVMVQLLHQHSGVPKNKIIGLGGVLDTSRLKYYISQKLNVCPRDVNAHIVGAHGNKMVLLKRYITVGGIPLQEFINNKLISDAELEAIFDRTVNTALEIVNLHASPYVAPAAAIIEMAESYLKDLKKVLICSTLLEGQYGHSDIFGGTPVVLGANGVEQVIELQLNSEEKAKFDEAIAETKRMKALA
Calcium-dependent protein kinase 1 (Plasmodium falciparum (isolate 3D7)), sequence (P62344 whole entry, looked up): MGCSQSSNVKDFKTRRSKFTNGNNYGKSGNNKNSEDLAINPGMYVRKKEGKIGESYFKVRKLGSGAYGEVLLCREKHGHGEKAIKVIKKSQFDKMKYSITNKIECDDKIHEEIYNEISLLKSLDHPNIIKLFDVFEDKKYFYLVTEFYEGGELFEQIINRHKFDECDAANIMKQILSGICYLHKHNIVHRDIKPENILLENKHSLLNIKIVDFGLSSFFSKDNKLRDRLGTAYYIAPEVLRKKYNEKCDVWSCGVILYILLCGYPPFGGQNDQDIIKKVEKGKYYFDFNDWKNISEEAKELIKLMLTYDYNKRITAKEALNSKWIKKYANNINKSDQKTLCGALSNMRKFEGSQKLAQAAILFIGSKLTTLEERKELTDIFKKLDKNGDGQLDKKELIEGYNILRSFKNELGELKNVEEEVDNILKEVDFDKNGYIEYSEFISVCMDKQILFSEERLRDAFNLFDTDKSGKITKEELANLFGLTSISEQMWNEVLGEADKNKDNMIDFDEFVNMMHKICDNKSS

`COc1ccc2nccc([C@@H](O)CN3CCC(NC(=O)c4ccc5nc(-n6cccc6)sc5c4)CC3)c2c1`: the growth inhibition was 40% in test [1] and 90% (active) in test [4]. Also, the inhibition was 26% in test [2] and -2% in test [3]. The result in test [5], in test [6], in test [7] and in test [8] was inactive.
As for `CC(C)Sc1ccc(Cl)cc1CON1C(N)=NC(N)=NC1(C)C`, the growth inhibition in test [1] is 90% (active); in test [4], 93% (active). For the same molecule, the inhibition is 66% (active) in test [2] and 6% in test [3]. Moreover, the result in test [5], in test [6], in test [7] and in test [8] was inactive.
As for `CCN1CCC(N(Cc2ccc(-c3ccc(C(F)(F)F)cc3)cc2)C(=O)CCCCn2c(CCc3cccc(F)c3F)nc(=O)c3ccccc32)CC1`, the growth inhibition in test [1] is 77% (active); in test [4], 90% (active). Besides, the figures for the inhibition in test [2] and in test [3] were 54% (active) and 4%, respectively. Also, the result in test [5], in test [6], in test [7] and in test [8] was inactive.
Consider `Cc1cccc2[nH]c(-c3ccc(-c4ccc(CNCCCNS(C)(=O)=O)cc4)s3)nc12`, for which the growth inhibition was 4% in test [1] and 99% (active) in test [4]. Besides, the results for the inhibition in test [2] and in test [3] were 13% and 3%, respectively. In addition, the outcome in test [5], in test [6], in test [7] and in test [8] was inactive.
For `CSCCC(C(=O)O)N1C(=O)c2ccccc2C1=O` (stereo not given), the growth inhibition was -3% in test [1] and 91% (active) in test [4]. The inhibition in test [2] was -4%; in test [3], -1%. In addition, the outcome in test [5], in test [6], in test [7] and in test [8] was inactive.
With `COc1c(C2=CCN(CCCCNC(=O)c3ccc(-c4ccc(C#N)cc4)cc3)CC2)ccc2c1CCCC2`, the figures for the growth inhibition in test [1] and in test [4] were 82% (active) and 94% (active), respectively. The inhibition is 44% in test [2] and 7% in test [3]. Further, the result in test [5], in test [6], in test [7] and in test [8] was inactive.
For the molecule `COc1cc(NC(=O)Nc2ccc(Br)cc2C(=O)Nc2ccc(Br)cc2)cc(OC)c1OC`, the growth inhibition in test [1] was 98% (active); in test [4], 99% (active). The inhibition in test [2] was -4%; in test [3], 7%. For the same molecule, the result in test [5], in test [6], in test [7] and in test [8] was inactive.
Turning to `CC(=O)Nc1nc(C(=O)Nc2cccc(-c3ccc(-c4nc5ccccc5[nH]4)cc3)c2)cs1`, the growth inhibition is 60% (active) in test [1] and 101% (active) in test [4]. The inhibition in test [2] is 88% (active); in test [3] it was -2%. For the same molecule, the outcome in test [5], in test [6], in test [7] and in test [8] was inactive.
For `CCCCC(=O)NC(c1cccs1)c1cc(Cl)c2cccnc2c1O` (stereo not given), the growth inhibition is 90% (active) in test [1] and 93% (active) in test [4]. Also, the inhibition in test [2] was 50% (active); in test [3] it was 1%. In addition, the result in test [5], in test [6], in test [7] and in test [8] was inactive.
`O=[N+]([O-])c1cccc(NC(=S)N2CCCN(Cc3ccc(Cl)cc3Cl)CC2)c1`: the growth inhibition in test [1] is 50% (active); in test [4], 94% (active). The results for the inhibition in test [2] and in test [3] were 3% and 4%, respectively. Further, the result in test [5], in test [6], in test [7] and in test [8] was inactive.
As to `CN1CC=C(c2csc3ccc(NC(=O)Nc4ccc(-c5ccncc5)c5ccccc45)cc23)CC1`, the growth inhibition in test [1] was 99% (active); in test [4], 93% (active). Also, the inhibition in test [2] was 20%; in test [3] it was 1%. Moreover, the outcome in test [5], in test [6], in test [7] and in test [8] was inactive.
Consider `COCCCn1c(=N)c(C(=O)NCCc2ccc(OC)cc2)cc2c(=O)n3cccc(C)c3nc21`, for which the growth inhibition is 33% in test [1] and 95% (active) in test [4]. The inhibition in test [2] was 18%; in test [3] it was -1%. For the same molecule, the outcome in test [5], in test [6], in test [7] and in test [8] was inactive.
For `CCNS(=O)(=O)c1ccc(Oc2ccc([N+](=O)[O-])cc2)cc1`, the values for the growth inhibition in test [1] and in test [4] were 85% (active) and 94% (active), respectively. The inhibition in test [2] and in test [3] was 1% in each case. The result in test [5], in test [6], in test [7] and in test [8] was inactive.
For `CCc1cc(-c2onc(C)c2-c2cc3ccccc3o2)c(O)cc1OC`, the growth inhibition in test [1] was 33%; in test [4] it was 95% (active). Further, the inhibition in test [2] was 48%; in test [3], -2%. Further, the outcome in test [5], in test [6], in test [7] and in test [8] was inactive.
Turning to `CCCNC(=O)C1Cc2cc(OC)c(OC)cc2C2(N1)C(=O)N(Cc1cccc(OC)c1)c1ccccc12` (stereo not given), the growth inhibition in test [1] was 63% (active); in test [4], 91% (active). The inhibition in test [2] was 11%; in test [3], 3%. Also, the result in test [5], in test [6], in test [7] and in test [8] was inactive.
Turning to `OCCN1CCN(Cc2cccc(-c3ccc(-c4nc5ccc(C(F)(F)F)cc5[nH]4)cc3)c2)CC1`, the growth inhibition in test [1] was 85% (active); in test [4], 102% (active). The inhibition in test [2] was 19%; in test [3], -2%. In addition, the result in test [5], in test [6], in test [7] and in test [8] was inactive.
For the molecule `CNCc1ccc(CN(C)c2nc(N)c3cc(OC)c(OC)cc3n2)cc1`, the growth inhibition in test [1] was 3%; in test [4] it was 96% (active). The inhibition in test [2] was 12%; in test [3], 5%. The outcome in test [5], in test [6], in test [7] and in test [8] was inactive.
For `Cc1ccc(-n2c(Sc3ncnc4sccc34)nnc2N2CCCC2)cc1`, the results for the growth inhibition in test [1] and in test [4] were 100% (active) and 99% (active), respectively. The inhibition is 0% in test [2] and -3% in test [3]. In addition, the result in test [5], in test [6], in test [7] and in test [8] was inactive.
In the case of `CCOc1ccc(OCC(=O)Nc2nc(-c3ccc(OC)cc3)c(C)s2)cc1`, the growth inhibition in test [1] is 98% (active); in test [4], 99% (active). Besides, the figures for the inhibition in test [2] and in test [3] were -7% and -8%, respectively. Moreover, the result in test [5], in test [6], in test [7] and in test [8] was inactive.
Take `COc1cc(NC(=O)Nc2cccc3ccccc23)c(OC)cc1Cl`: the growth inhibition was 71% (active) in test [1] and 97% (active) in test [4]. The inhibition in test [2] is -12%; in test [3] it was 3%. Moreover, the outcome in test [5], in test [6], in test [7] and in test [8] was inactive.
